In all, about 6,200 compounds went through this assay and about 4,800 (77%) were called active. The set was probably picked from earlier hits. A selection follows. Unmarked numbers belong to inactive results.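 The calls were made as follows: active = mean inhibition at 8 µM reaching about 37%, which flags the compound as non-specific (limit read from the data); inactive = the rest.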
Experiment: luminescence decrease from intact luciferase reporter – cell-based, single concentration, SaOS-2, counter-screen for Mdm2/MdmX interaction inhibitor project, confirmation (AID 504607);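 also: p53-null SaOS-2 cells with luciferase driven by a doxycycline-inducible promoter; compound on cells about two nights before reading with doxycycline added after day one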
Conditions: SaOS-2 full-length luciferase counterscreen, at 8 µM, stronger effect = higher value
FC(F)(F)c1ccc(CN2C[C@@H]3C(c4ccccc4)C4(c5ccccc5)CC3(C4)[C@H]2c2ccccc2)cc1 (stereo not given in full) gave an inhibition of 27.2%. In the case of Cc1cccc(NS(=O)(=O)c2ccc(-c3cnc(C4CC4)o3)cc2)c1, the inhibition is reported as 63.9% (active). For Cn1c(C(=O)NCCCN2CCN(c3cccc(Cl)c3)CC2)cc2c(=O)n(C)c3ccccc3c21, the inhibition was 61.5% (active). In the case of Cc1ccc(OCC(O)CN2CCN(CC(O)COc3ccc(C)cc3Cl)CC2)c(Cl)c1 (stereo not given), the inhibition is reported as 71.1% (active). In the case of O=C(Nc1ccc(Cl)cc1)Nc1nnc(/C=C/c2ccccc2)s1, the inhibition is reported as 75.8% (active). In the case of CCNS(=O)(=O)c1ccc(NC(=O)Nc2cccc(C(F)(F)F)c2)cc1, the inhibition is reported as 53.4% (active). In the case of CCCc1nc(NCc2ccc3c(c2)OCO3)c2nnn(Cc3ccccc3Cl)c2n1, the inhibition is reported as 91.5% (active). For CC1=C/C(=N\OS(=O)(=O)c2ccccc2)C=CC1=O, the inhibition was 45.1% (active). For CC[C@]1(C(=O)OC)[C@H]2C(=O)N(Cc3ccccc3)C(=O)[C@H]2[C@H]2CN=C(SCc3ccccc3)N21, the inhibition was 35.8%. With O=C(Nc1ccc(C(=O)N2CCOCC2)cc1)Nc1cccc(C(F)(F)F)c1 the inhibition was 49.8% (active). With COc1ccc(Cc2nnc(N/N=C/c3ccccc3O)[nH]c2=O)cc1OC the inhibition was 38.6% (active). Work on C=CCn1c(C)cc(C2=NNC(=NCC)SC2)c1C yielded an inhibition of 24.4%. For CC1CCN(C(=O)c2ccc(S(=O)(=O)Cc3cc(F)ccc3F)c([N+](=O)[O-])c2)CC1, the inhibition was 44.1% (active). With FC(F)(F)c1nnc2c3ccccc3c(Cl)nn12 the inhibition was 79.9% (active). For c1ccc2c(c1)C(=NC1CCCCC1)NC2=NC1CCCCC1, the inhibition was 42.2% (active). With Nc1nonc1-c1nc2ccccc2n1Cc1ccc(F)cc1 the inhibition was 71.9% (active). With Cc1noc(C)c1-c1ccc2ncnc(NC(C)c3ccco3)c2c1 (stereo not given) the inhibition was 59.8% (active). In the case of Cc1cccc(-n2c(C)cc(/C=N\NC(=O)c3cccs3)c2C)c1, the inhibition is reported as 178% (active). With CCCc1nc2c(c(=O)c3ccccc3n2C)c(=O)n1C1CCCCCC1 the inhibition was 63.9% (active). For CC(C)n1cnc2c(Nc3cccc(Cl)c3)nc(N(CCO)CCCO)nc21, the inhibition was 47.6% (active). In the case of COc1ccccc1-n1nnnc1S(=O)(=O)Cc1ccc(Cl)cc1, the inhibition is reported as 52.1% (active). In the case of C=CCn1c(C)cc(C(=O)CN2C(=O)c3ccccc3C2=O)c1C, the inhibition is reported as 103% (active). In the case of CC(C)Cc1nc(Nc2ccc(S(=O)(=O)N3CCCC3)cc2)c2nnn(Cc3ccccc3)c2n1, the inhibition is reported as 24.1%. For NS(=O)(=O)c1ccc(N=Nc2c(O)[nH]c3ccc(Br)cc23)cc1, the inhibition was 86.5% (active). In the case of COCCCNc1nc2c(-c3cccc(C)c3)nnn2c2ccc(Cl)cc12, the inhibition is reported as 54.2% (active). In the case of CN(NC(=O)c1ccccc1)c1nc2ccccc2nc1C(F)(F)F, the inhibition is reported as 68.8% (active). For COC(=O)CCNc1ccc2c(c1)OCCO2, the inhibition was 51.5% (active). For O=C(CCNC(=O)c1ccc(Cl)cc1)NC1CCCc2ccccc21 (stereo not given), the inhibition was 54.4% (active). For Cc1cccc(N(C)C(=O)c2cc3c(=O)[nH]c4ccc(C)cc4c3s2)c1, the inhibition was 43.4% (active). In the case of CSc1nc(-c2ccccc2)nc(C(Cl)Cl)n1, the inhibition is reported as 49.7% (active). For COc1cc(N=Cc2c(O)[nH]c3ccccc23)cc(OC)c1OC, the inhibition was 47% (active). In the case of O=C(N/N=C\c1cc2c(cc1Cl)OCO2)c1ccc(Br)s1, the inhibition is reported as 94.6% (active). With CCN1CCN(CCNC(=O)c2ccc(/C=C3/Sc4ccccc4N(Cc4cccc(C)c4)C3=O)cc2)CC1 the inhibition was 27.6%. For CCOC(=O)/C(=C\c1ccc([N+](=O)[O-])cc1)C(=O)c1cc(C(C)=O)c(Nc2ccccc2)s1, the inhibition was 50.6% (active). With N#Cc1cccc(NC(=O)COC(=O)c2ccccc2C(=O)c2ccc(Cl)c([N+](=O)[O-])c2)c1 the inhibition was 50.4% (active). O=C1/C(=C/c2ccc(F)cc2)SC(=S)N1CCCC(=O)N1CCCCC1CCO (stereo not given) showed an inhibition of 23.7%. With COc1ccc(CNC(=O)C(c2ccc(O)cc2)N(Cc2ccco2)C(=O)c2snc(C(N)=O)c2N)cc1 (stereo not given) the inhibition was 88.8% (active). In the case of O=C(NC(=O)c1ccccc1N1CCCCC1)Nc1ccc(Br)cc1, the inhibition is reported as 86.3% (active). For CC1(C)CC(N2CCN(C(c3ccccc3)c3ccccc3)CC2)=CC(=[N+]2CCCCC2)C1, the inhibition was 55.6% (active). For O=C1/C(=C\c2ccccc2Cl)SC(=S)N1CCC(=O)N1CCCc2ccccc21, the inhibition was 43.1% (active). With CCOC(=O)CC1C(=O)NCCN1c1nc2c(C)cccn2c(=O)c1/C=C1\SC(=S)N(C(C)CC)C1=O (stereo not given) the inhibition was 101% (active). With c1ccc(C2CCC(N3CCC(N4CCCCC4)CC3)CC2)cc1 (stereo not given) the inhibition was 38.2% (active). With CC(C)(C)CC(C)(C)NCC(O)COCCOc1ccc(Br)cc1 (stereo not given) the inhibition was 62.6% (active). With O=C(Oc1c(-c2ccco2)oc2ccccc2c1=O)c1cccnc1 the inhibition was 90.3% (active). For CCCOc1ccccc1C1CC(=O)Nc2cc3c(cc21)OCO3 (stereo not given), the inhibition was 74.9% (active).

From PubChem BioAssay AID504607 (Sanford-Burnham Center for Chemical Genomics, 2011)
